Only some compounds are listed: those with a hit (about 18% of all), similar ones and a draw of the others.
CtBP-E1A inh = inhibitors of CtBP/E1A interaction; AlphaScreen GST-E1A/His-CtBP binding, 1536-well; stronger effect = lower value; activity change, % (no concentration beside the values); 0.49% of 340,000 active; AID 651724; in the data active = activity change below about -65%; inconclusive = mostly about -30% to -63%
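AlphaScreen with 125 nM GST-E1A and 125 nM His-CtBP (5X stocks) in Tris pH 8.0, 300 mM NaCl, BSA, Tween 20, TCEP. Compounds preincubated 2 h at 37 deg C, then glutathione donor/nickel acceptor beads added for 1 h at 37 deg C in dark.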
TDP1 block = inhibitors of human tyrosyl-DNA phosphodiesterase TDP1; Potency, µM (titrated, usually from 130 µM), for the others: at the highest dose activity change, negative = inhibition, most hits filed as inhibitors; AID 485290; Q9NUW8; recombinant TDP1, AlphaScreen DNA substrate cleavage; 0.28% of 350,000 active; note: potency is the fitted concentration of half-maximal effect; nearly all actives have a fitted effect of over 40% in size
Target sequence (Q9NUW8 whole entry, looked up): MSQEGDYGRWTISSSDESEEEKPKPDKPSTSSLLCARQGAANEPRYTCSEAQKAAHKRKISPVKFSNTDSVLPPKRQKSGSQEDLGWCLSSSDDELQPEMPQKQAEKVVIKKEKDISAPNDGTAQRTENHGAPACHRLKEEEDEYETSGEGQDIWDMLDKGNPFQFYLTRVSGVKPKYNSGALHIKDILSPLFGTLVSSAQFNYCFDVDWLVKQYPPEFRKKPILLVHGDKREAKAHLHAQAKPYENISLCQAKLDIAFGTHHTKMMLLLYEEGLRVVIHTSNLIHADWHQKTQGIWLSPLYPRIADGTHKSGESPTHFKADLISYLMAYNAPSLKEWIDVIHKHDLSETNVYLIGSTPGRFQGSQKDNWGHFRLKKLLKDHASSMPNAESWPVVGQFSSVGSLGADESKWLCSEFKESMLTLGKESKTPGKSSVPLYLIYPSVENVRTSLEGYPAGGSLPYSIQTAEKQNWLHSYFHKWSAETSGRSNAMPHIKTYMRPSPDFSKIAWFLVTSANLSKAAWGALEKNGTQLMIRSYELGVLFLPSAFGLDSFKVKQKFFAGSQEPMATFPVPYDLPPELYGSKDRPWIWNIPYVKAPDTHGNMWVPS
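AlphaScreen read-out: signal falls as enzyme removes the 3' tyrosine-FITC from a 5'-biotinylated DNA oligo (15 nM, 5 min, RT). Enzyme was E. coli-made recombinant Tdp1 at 1 nM, exposed to compound for 15 min beforehand; beads 10 ug/ml, 10 min.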
DT40 TDP1 CPT = DT40-hTDP1 cell growth loss with CPT; chicken DT40 Tdp1-/-;hTDP1 cells + 20 nM CPT, ATP luminescence, 48 h; Potency, µM (titrated, usually from 46.2 µM), for the others: at the highest dose activity change, negative = growth inhibition, most hits filed as inhibitors; 12% of 420,000 active; AID 686979; note: potency is the fitted concentration of half-maximal effect; nearly all actives have a fitted effect of over 55% in size
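Cell growth measured by CellTiter-Glo luminescence after a minimum 48 h, 37 C compound exposure with 20 nM CPT in Tdp1-knockout DT40 cells stably expressing hTDP1, seeded 400/well; qHTS titration format.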
IL-1B inflam inh = blocks inflammasome-driven IL-1 beta release | 4.7% of 360,000 active | activity change, % at 57.5 µM | AID 743279 | THP-1 LPS/ATP IL-1B secretion, AlphaLISA, 16 h; stronger effect = lower value; in the data active = activity change below about -50%; inconclusive = mostly about -30% to -49%
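Secreted IL-1B measured by AlphaLISA bead assay after 16 h compound exposure of THP-1 cells; compounds (final up to 57.5 uM) added 1 h before LPS (250 ng/mL) and ATP (1.25 mM) stimulation; lower signal means less secretion.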
DT40 TDP1 no CPT = qHTS for Inhibitors of human tyrosyl-DNA phosphodiesterase 1 (TDP1): qHTS in cells in absence of CPT; DT40 Tdp1-/- hTDP1 cells, no CPT, ATP luminescence, 48 h; Potency, µM (series often up to 46.2 µM), for the others: at the highest dose activity change, negative = growth inhibition, actives largely listed as inhibitors; 15% of 420,000 active; note: potency is the fitted concentration of half-maximal effect; nearly all actives have a fitted effect of over 55% in size
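No-CPT arm: Tdp1-/-;hTDP1 DT40 cells (400/well) plus compounds, incubated ≥48 hr at 37 °C. Readout CellTiter-Glo luminescence.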
Six1-Eya2 inh = inhibitors of human Six1/Eya2 interaction; AlphaScreen GST-Six1/His-Eya2 binding, biochemical; stronger effect = lower value; 0.56% of 360,000 active; activity change, % (concentration not given with the values); Q15475+O00167; AID 651725; in the data active = activity change below about -65%; inconclusive = mostly about -30% to -63%
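AlphaScreen luminescence read after one hour at 37 °C in darkness. Pin-transferred compounds met GST-Six1 and His-Eya2 protein (5X stock 250 nM/500 nM) plus glutathione donor and Ni-chelate acceptor beads (5X, 50 ug/mL).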
* marks the source's active call; other numbers are inactive results; ? = inconclusive; / = no result shown; [ ] = dose if it differs, or a comment. Unless noted, calls come from the whole dose curve; as a rule, active = well fitted curve in the direction sought with a large enough effect; inconclusive = small, poorly fitted or top-dose-only effect, or another doubt; inactive = no such curve, though single readings can be large; an effect the other way counts as inactive or inconclusive. % is set by controls: 0 for no effect and ±100 for the full control effect.

SMILES | CtBP-E1A inh | TDP1 block | DT40 TDP1 CPT | IL-1B inflam inh | DT40 TDP1 no CPT | Six1-Eya2 inh
CC1CCN(S(=O)(=O)N2CCCC(C(=O)NCc3ccc(F)cc3)C2)CC1 (configuration not stated) | -8 | 3% | ? | -24 | ? | -15
CSc1ccccc1C(=O)OCC(=O)Nc1ccc(N2CCOCC2)cc1 | 2 | 4% | ? | 1 | ? | -13
COc1ccc([C@@H](C)NC(=O)CCc2nnc(-c3cc(C)on3)o2)cc1 | 1 | 3% | -14% | -12 | ? | 20
CCCCc1nc2cc(C(=O)N3CCNC(=O)C3CC(=O)OC)ccc2o1 (configuration not stated) | 6 | 3%[56.1 µM] | 0% | -11 | -4% | 7
O=C1c2cccc3cccc(c23)C(=O)N1Cc1cccnc1 | 11 | -1% | 1% | 24 | ? | -23
Cc1ccnc(NC(=O)C2CCCN(c3ncnc4c3nc3n4CCCCC3)C2)c1 (configuration not stated) | -21 | 2% | -10% | 24 | ? | 3
Cc1cc(OCC(=O)N2CCc3ccccc3C2)c2c(-c3ccccc3)cc(=O)oc2c1 | 21 | 2% | 23µM* | -26 | ? | -4
COc1ccc(Cn2ccc3nc(C)c(C(=O)N4CCN(c5ccccc5OC)CC4)cc3c2=O)cc1 | / | 10% | ? | / | 23µM* | /
O=C(NCCN1CCC(n2c(=O)[nH]c3ccccc32)CC1)c1ccc(F)cc1 | -5 | / | ? | ? | ? | -7
CCOC(=O)/C(=C\c1cccnc1)C(=O)c1cc(C(C)=O)c(Nc2ccccc2)s1 | -1 | -2% | 2.1µM* | -103* | 1.8µM* | -9
O=C(O)c1ccc(S(=O)(=O)c2ccc3c(c2)C(=O)N(NC(=O)c2ccc(O)cc2)C3=O)cc1 | / | -1% | 10% | 17 | 20% | -4
CC(C)(C)n1nnnc1C(c1cc2cc3c(cc2[nH]c1=O)OCO3)N1CCN(c2ccccc2)CC1 (configuration not stated) | 6 | 2% | -12% | ? | -18% | -8
CCOC(=O)c1ccc(CN(Cc2ccccc2)S(=O)(=O)c2ccc(C)cc2)cc1 | / | -2% | 29µM* | / | 16µM* | /
C=C1CCN(c2ccc(C(=O)NCCC)cc2[N+](=O)[O-])CC1 | -8 | / | 16µM* | -55* | 16µM* | -12
O=C(c1cc(-c2cccs2)nc2ccccc12)N1CCN(c2ccccc2O)CC1 | -11 | 5% | ? | -67* | ? | -7
Cc1nn(Cc2c(F)c(F)c(F)c(F)c2F)c(C)c1NC(=O)c1ccc(COc2ccc(F)cc2)o1 | 2 | 1% | 16µM* | ? | 21µM* | -1
COc1ccccc1C(=O)Nc1nc2n(n1)C(c1ccc(F)cc1)C=C(c1ccc(Cl)cc1)N2 (configuration not stated) | / | 0% | ? | / | ? | /
O=C1/C(=C/c2cccnc2)Oc2cc(OS(=O)(=O)c3ccc(Cl)cc3)ccc21 | 8 | 3% | ? | 20 | ? | 2
C/C(=N\NC(=O)c1ccccc1O)C1CC1 | -4 | -15% | -1% | 16 | -13% | -6
COc1ccc(C(=O)Nc2nnc(S(=O)(=O)N(CC(C)C)c3ccccc3)s2)cc1 | / | 4% | -13% | / | -14% | /
COc1ccc(CCNC(=O)[C@@H](NC(=O)N2CCn3c2nc2ccccc23)C(C)C)cc1OC | -10 | 4% | ? | -13 | ? | -1
CN(C)N=Nc1nc2c([nH]1)c(=O)n(C)c(=O)n2C | 4 | 3% | -4% | -5 | -25% | -2
CN(C)c1cccc(CNC(=O)c2csc([C@@H]3O[C@H](CO)[C@@H](O)[C@H]3O)n2)c1 | 1 | / | 13µM* | 13 | 12µM* | 5
CC(C(=O)N1CCc2ccccc21)N1CCN(Cc2ccccc2)CC1 (configuration not stated) | / | / | -27% | -4 | ? | 3
CC(/C=N/N1CCN(c2ccc(C)cc2)CC1)=C\c1ccccc1 | -2 | -3% | 7% | -17 | -7% | -3
SMILES | CtBP-E1A inh | TDP1 block | DT40 TDP1 CPT | IL-1B inflam inh | DT40 TDP1 no CPT | Six1-Eya2 inh
OCCCn1c(-c2ccccc2)csc1=Nc1ccccc1 | -15 | 7% | 23µM* | -2 | 16µM* | -19
CCOc1ccc(-n2c(SCC(=O)Nc3ccc4c(c3)OCO4)nc3c(c2=O)SCC3)cc1 | -2 | 1% | -11% | -1 | -8% | -10
O=C(NCc1ccc(F)cc1)c1cc2c(s1)CS(=O)(=O)C2 | / | 3% | -8% | 10 | 4% | 4
O=C(Nc1ccncc1)c1ccc(Cl)c(S(=O)(=O)N2CCCC2)c1 | -12 | -5% | ? | 52 | 26µM* | 6
NS(=O)(=O)c1ccc(-c2ccc(C=C3C(=O)c4ccccc4C3=O)o2)cc1 | 2 | / | 1% | 20 | 4% | 1
CN(C)c1ncnc2c1ncn2CCn1cnc2c(N(C)C)ncnc21 | 2 | / | ? | -18 | -9% | 10
CCN1CCCC1CNC(=O)C1CCN(Cc2nc(-c3cccc(Br)c3)oc2C)CC1 (configuration not stated) | -20 | 3% | 5.8µM* | -83* | 2.9µM* | -10
CCc1ccccc1NC(=O)c1cc(S(=O)(=O)NC2CCCC2)ccc1F | / | 5% | ? | / | 21µM* | /
O=C(Nc1cccc2ccccc12)C(=O)C1C(=O)Nc2ccccc21 (configuration not stated) | 1 | 10% | ? | -3 | ? | -3
O=C1OCC(c2ccc(Cl)s2)=C1c1ccccc1[N+](=O)[O-] | 0 | / | 0% | -65* | ? | -23
Cc1cccc(-c2nc3c(c(SCC(=O)N4CCOCC4)n2)Cc2c(CO)cnc(C)c2O3)c1 | -23 | 9% | ? | ? | 3.7µM* | -15
Cc1oc(-c2cc(F)ccc2F)nc1CN1CCN(c2ncnc3ccccc23)CC1 | / | 8% | 12µM* | -29 | 21µM* | -8

Source: PubChem
